Experimental data from the supplement of paper PMC10412459.
Counter-ions that a name gives are not always drawn.

System: K562 SF3B1 K700E vs K562 SF3B1 WT
Test: surviving fraction ratio K562 SF3B1 K700E / K562 SF3B1 WT (each relative to DMSO); higher = less selective killing of SF3B1 K700E cells
Conditions: 5 days
Protocol: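 Drug-sensitivity screen of an in-house 80-compound library in isogenic K562 SF3B1 K700E versus SF3B1 WT cells. 250 cells/well in 384-well plates were exposed 24 h after seeding to 0.5-1000 nM compound for 5 days, and viability was read by CellTiter-Glo. Surviving fraction is relative to DMSO, and the value is the ratio of surviving fraction in K700E to WT cells; the paper calls ratio <0.6 with P<0.01 selective.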

CC[C@@H]1C(=O)N(C)c2cnc(Nc3ccc(C(=O)NC4CCN(C)CC4)cc3OC)nc2N1C1CCCC1
surviving fraction ratio K562 SF3B1 K700E / K562 SF3B1 WT (0.5nM): 0.867
surviving fraction ratio K562 SF3B1 K700E / K562 SF3B1 WT (1nM): 0.956
surviving fraction ratio K562 SF3B1 K700E / K562 SF3B1 WT (5nM): 0.455
surviving fraction ratio K562 SF3B1 K700E / K562 SF3B1 WT (10nM): 2.45
surviving fraction ratio K562 SF3B1 K700E / K562 SF3B1 WT (50nM): 2.89
surviving fraction ratio K562 SF3B1 K700E / K562 SF3B1 WT (100nM): 2.99
surviving fraction ratio K562 SF3B1 K700E / K562 SF3B1 WT (500nM): 2.76
surviving fraction ratio K562 SF3B1 K700E / K562 SF3B1 WT (1000nM): 2.22

COc1cccc2c1C(=O)c1c(O)c3c(c(O)c1C2=O)C[C@@](O)(C(=O)CO)C[C@@H]3O[C@H]1C[C@H](N)[C@H](O)[C@H](C)O1 [doxorubicin.HCl]
surviving fraction ratio K562 SF3B1 K700E / K562 SF3B1 WT (0.5nM): 0.974
surviving fraction ratio K562 SF3B1 K700E / K562 SF3B1 WT (1nM): 1.04
surviving fraction ratio K562 SF3B1 K700E / K562 SF3B1 WT (5nM): 0.718
surviving fraction ratio K562 SF3B1 K700E / K562 SF3B1 WT (10nM): 1.07
surviving fraction ratio K562 SF3B1 K700E / K562 SF3B1 WT (50nM): 1.11
surviving fraction ratio K562 SF3B1 K700E / K562 SF3B1 WT (100nM): 0.446
surviving fraction ratio K562 SF3B1 K700E / K562 SF3B1 WT (500nM): 1.24
surviving fraction ratio K562 SF3B1 K700E / K562 SF3B1 WT (1000nM): 2.24

COc1cc2c(cc1O)CC[C@@H]1[C@@H]2CC[C@]2(C)[C@@H](O)CC[C@@H]12 [2-methoxyestradiol]
surviving fraction ratio K562 SF3B1 K700E / K562 SF3B1 WT (0.5nM): 0.765
surviving fraction ratio K562 SF3B1 K700E / K562 SF3B1 WT (1nM): 0.733
surviving fraction ratio K562 SF3B1 K700E / K562 SF3B1 WT (5nM): 0.666
surviving fraction ratio K562 SF3B1 K700E / K562 SF3B1 WT (10nM): 0.851
surviving fraction ratio K562 SF3B1 K700E / K562 SF3B1 WT (50nM): 0.706
surviving fraction ratio K562 SF3B1 K700E / K562 SF3B1 WT (100nM): 0.595
surviving fraction ratio K562 SF3B1 K700E / K562 SF3B1 WT (500nM): 0.626
surviving fraction ratio K562 SF3B1 K700E / K562 SF3B1 WT (1000nM): 1.48

CN(C)C/C=C/C(=O)Nc1cc2c(Nc3ccc(F)c(Cl)c3)ncnc2cc1O[C@H]1CCOC1
surviving fraction ratio K562 SF3B1 K700E / K562 SF3B1 WT (0.5nM): 0.936
surviving fraction ratio K562 SF3B1 K700E / K562 SF3B1 WT (1nM): 1.06
surviving fraction ratio K562 SF3B1 K700E / K562 SF3B1 WT (5nM): 0.796
surviving fraction ratio K562 SF3B1 K700E / K562 SF3B1 WT (10nM): 0.769
surviving fraction ratio K562 SF3B1 K700E / K562 SF3B1 WT (50nM): 0.795
surviving fraction ratio K562 SF3B1 K700E / K562 SF3B1 WT (100nM): 0.679
surviving fraction ratio K562 SF3B1 K700E / K562 SF3B1 WT (500nM): 0.666
surviving fraction ratio K562 SF3B1 K700E / K562 SF3B1 WT (1000nM): 0.915

C[C@]12CC[C@H](O)CC1=CC[C@@H]1[C@@H]2CC[C@]2(C)C(c3cccnc3)=CC[C@@H]12
surviving fraction ratio K562 SF3B1 K700E / K562 SF3B1 WT (0.5nM): 1.04
surviving fraction ratio K562 SF3B1 K700E / K562 SF3B1 WT (1nM): 0.918
surviving fraction ratio K562 SF3B1 K700E / K562 SF3B1 WT (5nM): 0.91
surviving fraction ratio K562 SF3B1 K700E / K562 SF3B1 WT (10nM): 0.915
surviving fraction ratio K562 SF3B1 K700E / K562 SF3B1 WT (50nM): 0.899
surviving fraction ratio K562 SF3B1 K700E / K562 SF3B1 WT (100nM): 1.01
surviving fraction ratio K562 SF3B1 K700E / K562 SF3B1 WT (500nM): 0.995
surviving fraction ratio K562 SF3B1 K700E / K562 SF3B1 WT (1000nM): 0.937
